Our source for the Potency values is PubChem BioAssay (NCATS).

Results filed as inconclusive are left out. Calls of active or inactive are those of the source. Calls come from the whole dose curve; as a rule, active = well fitted cell-killing curve with a large enough effect; inconclusive = small, poorly fitted or top-dose-only effect, or effect the other way; inactive = no such curve, though single readings can be large or run the other way.
Potency is the fitted concentration of half-maximal effect.

A short description of this assay: Viability qHTS for spleen associated tyrosine kinase inhibitor (SYKi) drug resistant MV4-11 cells (AID 1963824). Note: nearly all actives have a fitted effect of over 35% in size. Particulars: SYKi-resistant MV4-11 viability, CellTiter-Glo, 72 h; series mostly up to 45 µM. A digest of the protocol: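 SYK-inhibitor-resistant MV4-11 AML cells were seeded at 500 per well onto compound and cultured 72 hours (37 °C, 5% CO2). CellTiter-Glo was then added, and after 10 min at room temperature, luminescence gave viability.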
On the technique in general: Quantitative high-throughput screening tests each substance at several concentrations.
In the case of `C=C1CC[C@@H](O)[C@]2(C)C[C@H]3OC(=O)C(=C)[C@H]3CC12` (stereo partly drawn), the Potency is 6.51 µM (active). For the compound `C=C1C(=O)O[C@@H]2/C=C(\CO)CC/C=C(/C=O)C[C@@H](O)[C@@H]12`, the Potency was 2.06 µM (active).

As for `C=C(C(=O)OC)C1C(O)CC2(C)C(O)CCC(=O)C2C1O` (stereo not drawn), the Potency result was “inactive”.
